Results filed as inconclusive are left out. Active and inactive are the calls of the source. Unless noted, calls come from the whole dose curve; as a rule, active = well fitted curve in either direction with a large enough effect (not every such curve was filed as active); inconclusive = small, poorly fitted or top-dose-only effect, or another doubt; inactive = flat fitted curve, though single readings scatter.
Tests used:
[1] = AP1 Signaling Pathway (AID 357); conditions: ME-180 AP-1-bla reporter, EGF-induced, beta-lactamase ratio, 5 h; at 17.2 µM (top of the series) unless noted;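 note: ME-180 reporter cells stimulated with EGF at its EC50 level; % is set by controls: 0 for no effect and ±100 for the full control effect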
Summary of the method: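 First, ME-180 AP-1-bla cells were cultured overnight at 37 °C in low-serum Opti-MEM. Next, titrated compounds with EC50 EGF were incubated 5 hours. Finally, CCF4 was added for 2.5 hours and the 460/530 nm ratio recorded.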

[2] = NFAT Signaling Pathway (AID 444); conditions: Jurkat NFAT-bla M1, carbachol, beta-lactamase ratio, 5 h; at 17.2 µM (top of the series) unless noted;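 note: carbachol stimulus at about its EC50 of 1 µM final; % is set by controls: 0 for no effect and ±100 for the full control effect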
Summary of the method: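 Read-out: CCF4 FRET ratio (460 nm/530 nm) after 1 h RT dye loading, used for %activity and AC50 from titration series. Cells: Jurkat NFAT-β-lactamase/M1 line, treated with compound plus 1 uM carbachol for 5 h, 37 °C.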

[3] = Stat Signaling Pathway (AID 446); conditions: ME-180 SIE beta-lactamase reporter, IL-6 stimulated, 5 h; at 17.2 µM (top of the series) unless noted;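 note: ME-180 cervical cancer cells given 40 pM IL-6 alongside compound; SIE-controlled beta-lactamase reporter measured as 460/530 nm FRET emission ratio; % is set by controls: 0 for no effect and ±100 for the full control effect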
Summary of the method: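 Overnight-plated ME-180 cells bearing a STAT Inducible Element beta-lactamase reporter; 5 h co-exposure to compound and 40 pM IL-6; values normalized to 300 pM IL-6 and 125 nM JAK inhibitor controls.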

[4] = target: Glucocorticoid receptor (Homo sapiens) (UniProt P04150); assay: GR-GFP Redistribution (AID 450;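 active = compounds whose dose series gives a full or clear partial fitted curve of increased nuclear translocation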; note: potency is the fitted concentration of half-maximal effect)
Chain of Glucocorticoid receptor (Homo sapiens) (P04150 whole entry, looked up, the tested form may be a part): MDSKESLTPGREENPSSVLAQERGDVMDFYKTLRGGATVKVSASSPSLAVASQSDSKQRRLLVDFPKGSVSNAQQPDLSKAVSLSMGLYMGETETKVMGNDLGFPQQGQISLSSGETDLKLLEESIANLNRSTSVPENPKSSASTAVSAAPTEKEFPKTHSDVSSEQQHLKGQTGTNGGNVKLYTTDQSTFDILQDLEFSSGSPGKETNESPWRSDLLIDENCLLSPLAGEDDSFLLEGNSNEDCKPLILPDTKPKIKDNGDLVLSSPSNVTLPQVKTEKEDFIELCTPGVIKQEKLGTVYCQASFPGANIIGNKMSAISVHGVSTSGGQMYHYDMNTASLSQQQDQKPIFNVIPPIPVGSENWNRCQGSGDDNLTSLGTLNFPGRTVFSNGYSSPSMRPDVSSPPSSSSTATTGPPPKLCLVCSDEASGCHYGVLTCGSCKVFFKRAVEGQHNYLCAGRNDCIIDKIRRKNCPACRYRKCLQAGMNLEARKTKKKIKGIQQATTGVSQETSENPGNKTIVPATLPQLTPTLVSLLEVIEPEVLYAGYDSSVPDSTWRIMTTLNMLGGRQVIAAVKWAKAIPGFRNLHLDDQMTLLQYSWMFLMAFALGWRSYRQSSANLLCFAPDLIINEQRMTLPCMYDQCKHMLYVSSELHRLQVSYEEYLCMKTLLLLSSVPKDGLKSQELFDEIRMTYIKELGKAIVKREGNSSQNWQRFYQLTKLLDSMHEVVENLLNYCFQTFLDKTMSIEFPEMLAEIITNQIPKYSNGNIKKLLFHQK

[5] = target: Glucocorticoid receptor (Homo sapiens) (UniProt P04150); assay: GR-EFC Redistribution (AID 451; calls by dose curve; note: potency is the fitted concentration of half-maximal effect); conditions: CHO-K1 GR-EFC translocation, beta-gal luminescence, 2 h
Summary of the method: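 Translocation of GR-ED fusion to nuclear EA restores b-gal, read by luminescence after 1 h room-temperature detection. Engineered CHO-K1 biosensor cells, 1,000/well, exposed 2 h at 37 C to titrations up to 46 uM final.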

[6] = target: Mitogen-activated protein kinase 10 (Mus musculus) (UniProt Q61831); assay: JNK3 AlphaScreen Assay (AID 530);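 note: kinase came from lysate of stimulated human HepG2 cells; signal reports phosphorylation of biotinylated GST-cJun 1-79 at Ser73 with 10 µM ATP; % is set by controls: 0 for no effect and ±100 for the full control effect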
Summary of the method: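 Kinase buffer: 20 mM Tris-HCl pH 7.6, 10 mM MgCl2, 1 mM DTT, 0.1 mM Na3VO4, 0.01% Tween-20; ATP 10 uM. Substrate biotin-GST-cJun(1-79), enzyme from activated HepG2 lysates. Detection by Ser73 phospho-antibody AlphaScreen.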

[7] = target: 3',5'-cyclic-AMP phosphodiesterase 4B (Homo sapiens) (UniProt Q07343); assay: qHTS Assay for Inhibitors of PDE-IV (AID 607; active = well fitted activation curve with a large enough effect in the main read-out, with a control signal flat, not every such curve was filed as active; note: % of control where 0% means no effect)
Chain of 3',5'-cyclic-AMP phosphodiesterase 4B (Homo sapiens) (Q07343 whole entry, looked up): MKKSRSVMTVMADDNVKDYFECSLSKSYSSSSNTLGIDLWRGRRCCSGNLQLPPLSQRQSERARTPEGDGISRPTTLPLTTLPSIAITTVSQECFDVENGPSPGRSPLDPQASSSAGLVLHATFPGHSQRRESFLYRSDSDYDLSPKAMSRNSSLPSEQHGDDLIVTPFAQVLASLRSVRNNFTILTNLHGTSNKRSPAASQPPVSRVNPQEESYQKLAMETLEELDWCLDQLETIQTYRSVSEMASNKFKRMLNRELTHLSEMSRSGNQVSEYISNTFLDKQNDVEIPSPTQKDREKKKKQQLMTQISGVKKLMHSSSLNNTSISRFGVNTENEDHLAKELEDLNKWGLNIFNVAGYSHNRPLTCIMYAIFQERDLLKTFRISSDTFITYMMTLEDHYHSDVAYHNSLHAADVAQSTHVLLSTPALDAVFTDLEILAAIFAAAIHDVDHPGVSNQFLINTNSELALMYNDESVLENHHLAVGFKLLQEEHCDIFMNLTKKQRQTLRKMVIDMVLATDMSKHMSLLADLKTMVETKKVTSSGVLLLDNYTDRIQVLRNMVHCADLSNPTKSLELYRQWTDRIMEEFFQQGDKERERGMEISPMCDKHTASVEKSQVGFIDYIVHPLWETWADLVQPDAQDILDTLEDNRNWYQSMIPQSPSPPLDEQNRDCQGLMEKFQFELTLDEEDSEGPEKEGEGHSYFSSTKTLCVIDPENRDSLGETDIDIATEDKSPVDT
Summary of the method: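 Live HEK293 cells with a modified cyclic nucleotide-gated (CNG) channel report intracellular cAMP via membrane-potential dye fluorescence (ex 535/em 590 nm). Endogenous PDE-IV was targeted. Compounds were tested at up to 22.9 uM final; RO 20-1724 100 uM served as control.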

[8] = target: Guanine nucleotide-binding protein G(i) subunit alpha-1 (Homo sapiens) (UniProt P63096); assay: qHTS Assay for Inhibitors of RGS12 GoLoco Motif Activity (Green Fluorophore) (AID 879; active = well fitted curve in the direction sought with a large enough effect; an effect the other way counts as inactive or inconclusive;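 note: 0% = labeled peptide with Gαi1 and full inhibition = labeled peptide alone without protein; negative values mean loss of peptide binding seen as reduced polarization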)
Chain of Guanine nucleotide-binding protein G(i) subunit alpha-1 (Homo sapiens) (P63096 whole entry, looked up): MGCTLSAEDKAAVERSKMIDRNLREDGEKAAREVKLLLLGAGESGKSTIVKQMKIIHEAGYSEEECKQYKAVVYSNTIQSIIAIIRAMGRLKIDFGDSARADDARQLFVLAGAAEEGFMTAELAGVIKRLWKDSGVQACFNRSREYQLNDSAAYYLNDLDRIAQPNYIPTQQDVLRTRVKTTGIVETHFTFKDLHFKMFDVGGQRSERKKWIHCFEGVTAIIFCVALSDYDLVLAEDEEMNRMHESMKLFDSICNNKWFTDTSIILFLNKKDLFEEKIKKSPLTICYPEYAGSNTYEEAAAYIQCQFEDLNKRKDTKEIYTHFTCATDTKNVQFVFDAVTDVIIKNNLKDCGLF
Summary of the method: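 A drop in FITC polarization marked displacement of the FITC-tagged RGS12 GoLoco peptide (10 nM) from Gαi1 (50 nM). Compounds were incubated 10 min at room temperature in Tris pH 7.5 buffer containing 150 mM NaCl, 0.1 mM GDP and 0.05% NP40; unlabeled peptide titration served as control.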

[9] = qHTS Assay for Identification of Small Molecule Agonists for Thrombopoietin (TPO) Signaling Pathway (AID 917; active = well fitted curve in the direction sought with a large enough effect; an effect the other way counts as inactive or inconclusive; note: % is set by controls: 0 for no effect and ±100 for the full control effect)
Summary of the method: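 Quantitative HTS for pathway activators: compounds were pin-transferred onto IL-3-starved Ba/F3 cells expressing human TPO receptor, TPO was added at its EC50 (26 pM final), and after 24 hrs at 37 C reporter luciferase was measured.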

[10] = target: Muscarinic acetylcholine receptor M1 (Rattus norvegicus) (UniProt P08482); assay: qHTS Assay for Antagonists of Acetylcholine Muscarinic M1 Receptor: Measurement of IP-One Response (AID 944; active = well fitted curve in the direction sought with a large enough effect; an effect the other way counts as inactive or inconclusive; note: nearly all actives have a fitted effect of over 75% in size)
Chain of Muscarinic acetylcholine receptor M1 (Rattus norvegicus) (P08482 whole entry, looked up): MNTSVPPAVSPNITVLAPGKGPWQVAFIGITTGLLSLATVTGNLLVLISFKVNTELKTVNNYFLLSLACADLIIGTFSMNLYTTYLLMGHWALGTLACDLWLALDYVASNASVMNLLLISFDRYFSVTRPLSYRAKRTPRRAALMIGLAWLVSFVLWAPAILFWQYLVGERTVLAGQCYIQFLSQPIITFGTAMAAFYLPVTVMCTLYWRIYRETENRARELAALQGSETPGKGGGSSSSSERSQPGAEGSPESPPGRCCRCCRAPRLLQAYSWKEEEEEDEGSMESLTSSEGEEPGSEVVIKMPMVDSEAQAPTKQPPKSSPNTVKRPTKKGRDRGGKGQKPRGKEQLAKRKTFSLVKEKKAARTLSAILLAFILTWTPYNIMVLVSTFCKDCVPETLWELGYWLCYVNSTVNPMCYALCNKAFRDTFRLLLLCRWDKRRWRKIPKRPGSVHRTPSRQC
Summary of the method: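 Read-out: HTRF competition between d2-IP1 and Eu-cryptate anti-IP1 antibody, emission 620 and 665 nm. Stimulus was carbachol, EC80 (200 nM), for 30 min in M1-CHO cells (rat receptor), after 10 min compound pre-treatment.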

[11] = target: Pyruvate kinase (Leishmania mexicana) (UniProt Q27686); assay: qHTS Validation Assay for Inhibitors of Leishmania Mexicana Pyruvate Kinase (AID 945; active = well fitted curve in the direction sought with a large enough effect; an effect the other way counts as inactive or inconclusive;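 note: 0% = DMSO only neutral control wells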)
Chain of Pyruvate kinase (Leishmania mexicana) (Q27686 2-499 E452W): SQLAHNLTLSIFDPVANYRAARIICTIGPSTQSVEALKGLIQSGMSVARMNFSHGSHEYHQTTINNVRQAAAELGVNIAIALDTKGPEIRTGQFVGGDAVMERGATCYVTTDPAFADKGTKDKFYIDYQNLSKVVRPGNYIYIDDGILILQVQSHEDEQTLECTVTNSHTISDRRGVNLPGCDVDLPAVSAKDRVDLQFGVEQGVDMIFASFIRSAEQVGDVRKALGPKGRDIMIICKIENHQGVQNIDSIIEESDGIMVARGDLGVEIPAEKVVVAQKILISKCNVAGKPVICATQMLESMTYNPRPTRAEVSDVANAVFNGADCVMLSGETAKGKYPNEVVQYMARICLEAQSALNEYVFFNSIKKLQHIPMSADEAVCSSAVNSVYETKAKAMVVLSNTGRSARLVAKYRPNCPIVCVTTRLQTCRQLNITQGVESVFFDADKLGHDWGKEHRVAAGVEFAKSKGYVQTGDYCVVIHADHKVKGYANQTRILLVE
Summary of the method: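 Mutant LmPYK (E451W), 0.2 nM, plus 0.5 mM PEP and 0.1 mM ADP in 50 mM imidazole pH 7.2 containing 0.01% Tween 20 and 0.05% BSA. Incubated 1 h at room temperature; luminescence via PKLight, normalized to DMSO.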

[12] = target: Pyruvate kinase PKM (Homo sapiens) (UniProt P14618); assay: qHTS Assay for Activators of Human Muscle Pyruvate Kinase (AID 954; active = well fitted curve in the direction sought with a large enough effect, not every such curve was filed as active;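 note: 0% = uninhibited enzyme and -100% = no enzyme or full thiadiazolimine inhibition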)
Chain of Pyruvate kinase PKM (Homo sapiens) (P14618 whole entry, looked up): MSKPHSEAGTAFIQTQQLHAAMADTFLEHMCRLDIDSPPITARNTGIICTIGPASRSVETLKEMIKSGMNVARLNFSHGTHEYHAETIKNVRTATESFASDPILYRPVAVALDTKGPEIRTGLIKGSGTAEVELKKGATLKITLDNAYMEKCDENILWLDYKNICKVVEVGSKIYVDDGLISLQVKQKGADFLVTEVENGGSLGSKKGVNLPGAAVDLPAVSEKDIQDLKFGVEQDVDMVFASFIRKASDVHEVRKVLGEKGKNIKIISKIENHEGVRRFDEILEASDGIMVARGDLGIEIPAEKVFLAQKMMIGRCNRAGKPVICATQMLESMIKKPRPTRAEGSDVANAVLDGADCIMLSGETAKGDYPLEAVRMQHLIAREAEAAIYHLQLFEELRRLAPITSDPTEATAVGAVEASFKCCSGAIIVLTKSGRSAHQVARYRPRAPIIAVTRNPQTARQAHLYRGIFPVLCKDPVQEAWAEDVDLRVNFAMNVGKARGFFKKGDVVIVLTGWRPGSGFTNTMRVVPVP
Summary of the method: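 Screening used highly purified human pyruvate kinase M2 under submaximal activity, with PEP at its Km and ADP below Km. After an hour at room temperature, ATP was read by luciferase luminescence.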

[13] = target: Alpha-galactosidase A (Homo sapiens) (UniProt P06280); assay: Counterscreen for Glucocerebrosidase Inhibitors: qHTS Assay for Human alpha-Galactosidase at pH 4.5 (AID 992; active = well fitted curve in the direction sought with a large enough effect; an effect the other way counts as inactive or inconclusive; note: 0% is about no effect)
Chain of Alpha-galactosidase A (Homo sapiens) (P06280 whole entry, looked up): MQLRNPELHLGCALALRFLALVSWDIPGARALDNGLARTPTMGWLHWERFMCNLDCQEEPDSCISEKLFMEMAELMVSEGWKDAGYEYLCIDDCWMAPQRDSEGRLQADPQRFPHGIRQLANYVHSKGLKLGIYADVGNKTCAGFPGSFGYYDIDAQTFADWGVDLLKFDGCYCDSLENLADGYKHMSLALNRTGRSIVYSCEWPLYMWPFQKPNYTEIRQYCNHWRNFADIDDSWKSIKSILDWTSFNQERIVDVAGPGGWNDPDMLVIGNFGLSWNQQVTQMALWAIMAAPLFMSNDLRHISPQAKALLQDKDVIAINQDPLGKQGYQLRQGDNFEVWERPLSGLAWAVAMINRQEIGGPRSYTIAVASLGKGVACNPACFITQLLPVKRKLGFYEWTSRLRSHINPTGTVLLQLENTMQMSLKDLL
Summary of the method: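 Each compound is preincubated briefly with 2 nM enzyme before substrate addition (80 uM); plates then sit 20 min at ambient temperature, are quenched with 1M NaOH/1M glycine, and read fluorometrically.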

[14] = target: alpha-glucosidase (Oryza sativa, rice) (UniProt Q653V4); assay: Counterscreen for Glucocerebrosidase Inhibitors: qHTS Assay for Rice alpha-Glucosidase at pH 5.0 (AID 997; active = well fitted curve in the direction sought with a large enough effect; an effect the other way counts as inactive or inconclusive;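 note: 0% = full activity with enzyme and -100% = basal without enzyme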)
Summary of the method: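 Endpoint fluorogenic assay at pH 5.0: compounds (0.7 nM to 77 uM) titrated against 4 nM rice enzyme and 400 uM 4-MU-alpha-glucoside for 20 min at room temperature; NaOH/glycine stop, read ex 365/em 440 nm, Hill-fitted AC50.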

[15] = qHTS Assay for Identification of Small Molecule Antagonists for NFkB Signaling Pathway (AID 895; active = well fitted inhibition curve with a large enough effect in the signal ratio, with a control signal flat, not every such curve was filed as active; the % refers to the signal ratio; note: potency is the fitted concentration of half-maximal effect)
Summary of the method: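 Beta-lactamase reporter read-out (460 and 530 nm emission ratio, 405 nm excitation, 2 hrs substrate loading RT) after 5 hr stimulation with 10 pM TNF alpha in compound-treated NFkB-bla ME-180 cells in low-serum medium.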

[16] = qHTS Assay for Identification of Small Molecule Agonists for Hypoxia Response Element Signaling Pathway (AID 914; active = well fitted activation curve with a large enough effect in the signal ratio, with a control signal flat, not every such curve was filed as active; the % refers to the signal ratio; note: % of control where 0% means no effect); conditions: ME-180 (cervical carcinoma) HRE-bla reporter, beta-lactamase ratio, CoCl2, 17 h; activation: hits give high values
Summary of the method: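 Reporter activity (beta-lactamase, CCF4 460nm/530nm ratio) in HRE-bla ME-180 cells is recorded after 17 h compound exposure with EC50 CoCl2 at 37 degrees Celsius. AC50 values come from titration data.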

[17] = target: Muscarinic acetylcholine receptor M1 (Rattus norvegicus) (UniProt P08482); assay: qHTS Assay for Antagonists of Acetylcholine Muscarinic M1 Receptor: Kinetic Measurement of Intracellular Calcium Response (AID 943; active = well fitted curve in the direction sought with a large enough effect; an effect the other way counts as inactive or inconclusive;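 note: Fluo-4 calcium signal as peak divided by basal fluorescence over 4 min; nearly all actives have a fitted effect of over 75% in size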)
Summary of the method: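 Read-out: peak over basal Fluo-4 fluorescence, kinetic at 1 Hz for 4 min after EC80 carbachol (100 nM final). Rat M1-CHO cells, dye loaded 1 h at 37C, compound added 10 min before agonist.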

[18] = Confirmation and Secondary Assay for Modulators of Hemoglobin Beta Chain Splicing at IVS2 654 locus (AID 910; active = well fitted curve in the direction sought with a large enough effect; an effect the other way counts as inactive or inconclusive;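 note: HeLa cells stably carrying EGFP split by mutant beta-globin IVS2-654 intron; per-well total GFP intensity by laser scanning cytometry after 2-day treatment; % of control where 0% means no effect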)
Summary of the method: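 Readout: per-well total peak green fluorescence (488 nm ex, 500–520 nm em) from objects 5–250 µm, reflecting correct splicing of an EGFP-654 reporter. Compounds were applied for 2 days at 37 °C to overnight-plated HeLa EGFP-654 cells; controls were DMSO and 500 nM IVS2-654 PNA.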

[19] = Confirmation and Secondary Assay for Modulators of Hemoglobin Beta Chain Splicing at IVS2 705 locus (AID 930; active = well fitted curve in the direction sought with a large enough effect; an effect the other way counts as inactive or inconclusive;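 note: HeLa cells stably expressing the EGFP-705 splicing reporter; GFP fluorescence per well restored by corrected splicing of the IVS2-705 intron in EGFP; % of control where 0% means no effect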)
Summary of the method: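 Stable HeLa line with EGFP disrupted by mutant beta-globin intron 2 (705). Overnight attachment, then 2 days of compound at 37C, 5% CO2. Signal: peak GFP intensity summed over objects 5-250 µm.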

[20] = target: Cytochrome P450 3A4 (Homo sapiens) (UniProt P08684); assay: qHTS Assay for Activators of Cytochrome P450 3A4 (AID 885; active = well fitted curve in the direction sought with a large enough effect; an effect the other way counts as inactive or inconclusive; note: nearly all actives have a fitted effect of over 65% in size)
Chain of Cytochrome P450 3A4 (Homo sapiens) (P08684 whole entry, looked up): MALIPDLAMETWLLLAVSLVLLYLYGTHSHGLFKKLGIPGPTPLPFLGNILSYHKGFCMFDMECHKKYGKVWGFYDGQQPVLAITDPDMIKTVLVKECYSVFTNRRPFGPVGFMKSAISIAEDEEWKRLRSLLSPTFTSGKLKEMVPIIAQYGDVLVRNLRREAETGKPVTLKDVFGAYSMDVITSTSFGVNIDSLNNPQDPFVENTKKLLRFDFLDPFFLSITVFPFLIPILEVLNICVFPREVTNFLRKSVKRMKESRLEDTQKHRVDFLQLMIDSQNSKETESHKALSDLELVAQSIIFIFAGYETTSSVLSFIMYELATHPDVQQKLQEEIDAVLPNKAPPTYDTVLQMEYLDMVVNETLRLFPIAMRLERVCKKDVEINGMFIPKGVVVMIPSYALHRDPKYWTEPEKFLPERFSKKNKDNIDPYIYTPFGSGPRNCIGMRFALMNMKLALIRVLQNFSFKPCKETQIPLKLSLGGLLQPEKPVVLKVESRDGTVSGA
Summary of the method: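 Using 20nM recombinant human CYP3A4 in potassium phosphate (200mM), substrate Luciferin-PPXE at 25uM, luminescent luciferin detection followed a 60-min RT NADPH reaction; data scaled to 57 uM ketoconazole.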

CCOC(=O)CCCCC(=O)NC(CO)C(=O)NC (stereo not drawn)
inactive: activity change, negative = inhibition [1] 13.2% | activity change, negative = inhibition [2] 6.3% | activity, negative = inhibition [3] 8.86% | Potency [4] > 20.6 µM

CC(=O)O[C@@H]1C[C@]2(C)[C@H](C[C@@H](O)[C@H]3[C@@]4(C)CC[C@@H](O)[C@@H](C)[C@@H]4CC[C@@]32C)/C1=C(\CCC=C(C)C)C(=O)O
inactive: activity change, negative = inhibition [1] -14.6% [at 38 µM] | activity change, negative = inhibition [2] -0.766% [at 38 µM] | activity, negative = inhibition [3] 11.2% [at 38 µM] | Potency [4] > 46 µM | Potency [5] > 46 µM | Potency [6] | Potency [7] | outcome [8] | Potency [9] | Potency [10] | Potency [11] | outcome [12] | outcome [13] | outcome [14]

CCOC(=O)COc1nc(N(C)C)nc(N(C)C)n1
inactive: activity change, negative = inhibition [1] 5.84% | activity change, negative = inhibition [2] -1.43% | activity, negative = inhibition [3] 8.42% | Potency [4] > 20.6 µM

COc1cccc(OC)c1OCCNC[C@@H]1CSc2ccccc2O1
inactive: activity change, negative = inhibition [1] 18% [at 38 µM] | activity change, negative = inhibition [2] -12.7% [at 38 µM] | activity, negative = inhibition [3] -23.8% [at 38 µM] | Potency [4] > 46 µM | Potency [5] > 46 µM | Potency [6] | Potency [7] | outcome [8] | Potency [15] | Potency [9] | Potency [11] | outcome [12] | outcome [13] | outcome [14]

Nc1cc(S(N)(=O)=O)ccc1SSc1ccc(S(N)(=O)=O)cc1N
inactive: activity change, negative = inhibition [1] 19.2% [at 7.69 µM] | activity change, negative = inhibition [2] -0.508% [at 7.69 µM] | activity, negative = inhibition [3] -1.82% [at 7.69 µM] | Potency [4] > 46 µM | Potency [5] > 9.22 µM | activity change, negative = inhibition [6] -4.44% [at 11.4 µM] | Potency [7]

CCOC(=O)C(NC=O)(NC(C)(C)C)C(=O)OCC
inactive: activity change, negative = inhibition [1] -2.44% | activity change, negative = inhibition [2] 4.66% | activity, negative = inhibition [3] 24.2% | Potency [4] > 20.6 µM

O=c1[nH]c(=O)n([C@H]2C[C@H](O)[C@H](CO)O2)cc1/C=C\Br
inactive: activity change, negative = inhibition [1] -6.02% [at 38 µM] | activity change, negative = inhibition [2] 3.97% [at 38 µM] | activity, negative = inhibition [3] 6.62% [at 38 µM] | Potency [4] > 46 µM | Potency [5] > 46 µM | Potency [6] | Potency [7] | outcome [8] | Potency [15] | activation [16] 0.219% | Potency [9] | Potency [17] | Potency [10] | Potency [11] | outcome [12] | outcome [13] | outcome [14]

O=C(CSc1ncnc2nc[nH]c12)c1ccccc1
inactive: activity change, negative = inhibition [1] -9.01% [at 7.69 µM] | activity change, negative = inhibition [2] 11.7% [at 7.69 µM] | activity, negative = inhibition [3] 1.65% [at 7.69 µM] | Potency [4] > 46 µM | Potency [5] > 9.22 µM | activity change, negative = inhibition [6] -0.309% [at 11.4 µM] | Potency [7]

CN(C)c1ccc(C2C3C(=O)N(c4ccc(C(=O)O)cc4)C(=O)C3ON2c2ccccc2)cc1 (stereo not drawn)
inactive: activity change, negative = inhibition [1] -1.48% | activity change, negative = inhibition [2] 17.3% | activity, negative = inhibition [3] 5.33% | Potency [4] > 20.6 µM

CC(=O)c1cc(C#N)c(SCc2ccncc2)nc1C
inactive: activity change, negative = inhibition [1] -9.02% | activity change, negative = inhibition [2] -4.04% | activity, negative = inhibition [3] -3.61% | Potency [4] > 20.6 µM

Nc1ccn([C@@H]2O[C@@H](CO)[C@@H](O)[C@H]2O)c(=O)n1
inactive: activity change, negative = inhibition [1] 10.7% [at 38 µM] | activity change, negative = inhibition [2] -7.43% [at 38 µM] | activity, negative = inhibition [3] 19% [at 38 µM] | Potency [4] > 46 µM | Potency [5] > 46 µM | Potency [6] | Potency [7] | outcome [8] | Potency [18] | Potency [19] | Potency [10] | Potency [11] | outcome [12] | outcome [13] | outcome [14]

O=C1c2c(O)cc(O)cc2O[C@@H](c2ccc(O)c(O)c2)[C@H]1O
active: Potency [15] 1.58 µM
inactive: activity change, negative = inhibition [1] -14.3% [at 38 µM] | activity change, negative = inhibition [2] 13.3% [at 38 µM] | activity, negative = inhibition [3] -8.15% [at 38 µM] | Potency [4] > 46 µM | Potency [5] > 46 µM | Potency [6] | Potency [7] | outcome [8] | Potency [20] | Potency [9] | Potency [11] | outcome [12] | outcome [13] | outcome [14]

CC(=O)OCC(=O)[C@H]1CC[C@H]2[C@@H]3CC=C4C[C@@H](O)CC[C@]4(C)[C@H]3CC[C@]12C
inactive: activity change, negative = inhibition [1] 12.9% | activity change, negative = inhibition [2] 4.8% | activity, negative = inhibition [3] -2.21% | Potency [4] > 20.6 µM

N[C@H](Cc1cccc(-c2ccccc2CP(=O)(O)O)c1)C(=O)O
inactive: activity change, negative = inhibition [1] 8.92% [at 38 µM] | activity change, negative = inhibition [2] 12.7% [at 38 µM] | activity, negative = inhibition [3] 1.71% [at 38 µM] | Potency [4] > 46 µM | Potency [5] > 46 µM | Potency [6] | Potency [7] | outcome [8] | Potency [15] | Potency [9] | Potency [10] | Potency [11] | outcome [12] | outcome [13] | outcome [14]
